Numbering of substitutions follows the chain as printed.

For assay [1], the target named is T1, SALL4 ZFC4 R900W (HT-SELEX) (Mus musculus, UniProt Q8BX22 870-940, R900W).
T1 sequence: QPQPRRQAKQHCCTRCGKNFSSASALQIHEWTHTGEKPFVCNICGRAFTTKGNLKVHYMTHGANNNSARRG
Nature of the assay: HT-SELEX; high values mean tight binding. Particulars: protein: recombinant; vector His6-GST; dsDNA, one strand shown. Put shortly: (§1)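 Binding signal is expressed as fold change in each canonical k-mer's read fraction over the initial random library. To obtain it, 1 µg of purified recombinant mouse SALL4 zinc finger cluster 4 (residues 870–940) was incubated for 10 min at room temperature with library DNA (1.5 µg first cycle, 200 ng later cycles) in 100 µl of 10 mM Tris–HCl pH 7.5, 50 mM NaCl, poly(dI-dC) and DTT. Ni2+ bead-captured complexes went through washing, PCR amplification and reselection for up to 6 cycles, in triplicate, before MiSeq sequencing and scanning for 6-mers.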

Assay [2] has as its target T2, SALL4 ZFC4 G921D (HT-SELEX) (Mus musculus, UniProt Q8BX22 870-940, G921D).
T2 sequence: T1 sequence with W31R, G52D
The experiment in a line: HT-SELEX; high values mean tight binding. Particulars: protein: recombinant; vector His6-GST; dsDNA, one strand shown. The method in brief:
as §1

On to ACCCCG, for which the binding signal in assay [1] turned out to be 0.242 ± 0.00886 fold-change vs cycle 0; in assay [2] it was 0.353 ± 0.0765 fold-change vs cycle 0.
Consider GCAAGC, for which the figures for the binding signal in assay [1] and in assay [2] were 0.302 ± 0.00778 fold-change vs cycle 0 and 0.429 ± 0.0449 fold-change vs cycle 0, respectively.
Taken in the same sequence, the figures for ACGGCT were 0.272 ± 0.0156 fold-change vs cycle 0 and 0.399 ± 0.0636 fold-change vs cycle 0.
For AGGCCG, the binding signal in assay [1] turned out to be 0.104 ± 0.0123 fold-change vs cycle 0; in assay [2] it was 0.216 ± 0.0702 fold-change vs cycle 0.
In the case of ACGTGC, the binding signal amounted to 0.314 ± 0.00898 fold-change vs cycle 0 in assay [1] and 0.439 ± 0.0607 fold-change vs cycle 0 in assay [2].
The like results for ATCCGC were, in that order, 0.279 ± 0.016 fold-change vs cycle 0 and 0.426 ± 0.0842 fold-change vs cycle 0.
Taken in the same sequence, the figures for CGGGCC were 0.0506 ± 0.00629 fold-change vs cycle 0 and 0.15 ± 0.0772 fold-change vs cycle 0.
Taken in the same sequence, the figures for CGCCGA were 0.0711 ± 0.00229 fold-change vs cycle 0 and 0.179 ± 0.0757 fold-change vs cycle 0.
With ACTGCC, the binding signal came out at 0.333 ± 0.0151 fold-change vs cycle 0 in assay [1] and 0.469 ± 0.0726 fold-change vs cycle 0 in assay [2].
Taken in the same sequence, the figures for AGTGCC were 0.287 ± 0.0119 fold-change vs cycle 0 and 0.444 ± 0.0567 fold-change vs cycle 0.
Taken in the same sequence, the figures for GCCGTA were 0.228 ± 0.00567 fold-change vs cycle 0 and 0.345 ± 0.066 fold-change vs cycle 0.
The like results for CTCCGC were, in that order, 0.169 ± 0.0169 fold-change vs cycle 0 and 0.271 ± 0.0458 fold-change vs cycle 0.
For the sequence ACGCGT, the binding signal was 0.28 ± 0.0448 fold-change vs cycle 0 in assay [1] and 0.366 ± 0.0637 fold-change vs cycle 0 in assay [2].
Taken in the same sequence, the figures for CGGACC were 0.198 ± 0.0105 fold-change vs cycle 0 and 0.315 ± 0.0637 fold-change vs cycle 0.
Taken in the same sequence, the figures for ACGAAT were 1.26 ± 0.0589 fold-change vs cycle 0 and 1.24 ± 0.0791 fold-change vs cycle 0.
Taken in the same sequence, the figures for CGGGAC were 0.202 ± 0.00689 fold-change vs cycle 0 and 0.33 ± 0.0639 fold-change vs cycle 0.
Take CGAACG: the binding signal in assay [1] stood at 0.36 ± 0.0176 fold-change vs cycle 0; in assay [2], 0.474 ± 0.087 fold-change vs cycle 0.
Taken in the same sequence, the figures for CAGCCG were 0.115 ± 0.00217 fold-change vs cycle 0 and 0.229 ± 0.0654 fold-change vs cycle 0.
The like results for CCGCTC were, in that order, 0.151 ± 0.0178 fold-change vs cycle 0 and 0.273 ± 0.0659 fold-change vs cycle 0.
The like results for GCGCCC were, in that order, 0.0344 ± 0.0044 fold-change vs cycle 0 and 0.116 ± 0.0623 fold-change vs cycle 0.
As to AGCCGG, the figures for the binding signal in assay [1] and in assay [2] were 0.121 ± 0.00957 fold-change vs cycle 0 and 0.244 ± 0.0663 fold-change vs cycle 0, respectively.
For ACGGGC, the binding signal in assay [1] stood at 0.131 ± 0.00526 fold-change vs cycle 0; in assay [2], 0.241 ± 0.0805 fold-change vs cycle 0.
GGCACC: the binding signal in assay [1] came out at 0.163 ± 0.0146 fold-change vs cycle 0; in assay [2], 0.28 ± 0.0664 fold-change vs cycle 0.
Taken in the same sequence, the figures for ATTCTC were 1.55 ± 0.0853 fold-change vs cycle 0 and 1.41 ± 0.126 fold-change vs cycle 0.
The like results for GCATGC were, in that order, 0.3 ± 0.0114 fold-change vs cycle 0 and 0.437 ± 0.0507 fold-change vs cycle 0.
Taken in the same sequence, the figures for CCGGCC were 0.0476 ± 0.00257 fold-change vs cycle 0 and 0.135 ± 0.0646 fold-change vs cycle 0.
For CCCCGA, the binding signal in assay [1] turned out to be 0.246 ± 0.0185 fold-change vs cycle 0; in assay [2], 0.358 ± 0.0831 fold-change vs cycle 0.
The like results for ACGCCA were, in that order, 0.244 ± 0.0178 fold-change vs cycle 0 and 0.368 ± 0.0567 fold-change vs cycle 0.
ACCATA: the values for the binding signal in assay [1] and in assay [2] were 1.42 ± 0.0261 fold-change vs cycle 0 and 1.36 ± 0.0475 fold-change vs cycle 0, respectively.
The like results for CGGACA were, in that order, 0.354 ± 0.00613 fold-change vs cycle 0 and 0.472 ± 0.0628 fold-change vs cycle 0.
Taken in the same sequence, the figures for GCTCGA were 0.308 ± 0.00752 fold-change vs cycle 0 and 0.475 ± 0.0642 fold-change vs cycle 0.
On to CGGTCC, for which the binding signal came to 0.209 ± 0.0179 fold-change vs cycle 0 in assay [1] and 0.324 ± 0.081 fold-change vs cycle 0 in assay [2].
Taken in the same sequence, the figures for AAGGCC were 0.32 ± 0.0161 fold-change vs cycle 0 and 0.435 ± 0.0818 fold-change vs cycle 0.
The like results for GAGCCA were, in that order, 0.301 ± 0.00918 fold-change vs cycle 0 and 0.466 ± 0.0659 fold-change vs cycle 0.
The like results for GCACGC were, in that order, 0.0991 ± 0.0124 fold-change vs cycle 0 and 0.21 ± 0.063 fold-change vs cycle 0.
Turning to CCGAGC, the binding signal in assay [1] is 0.158 ± 0.00799 fold-change vs cycle 0; in assay [2] it was 0.273 ± 0.0808 fold-change vs cycle 0.
Consider CCCTGC, for which the binding signal came to 0.219 ± 0.0265 fold-change vs cycle 0 in assay [1] and 0.323 ± 0.0875 fold-change vs cycle 0 in assay [2].
Taken in the same sequence, the figures for AGCTGC were 0.284 ± 0.0104 fold-change vs cycle 0 and 0.414 ± 0.0709 fold-change vs cycle 0.
With ACGTCG, the values for the binding signal in assay [1] and in assay [2] were 0.298 ± 0.0109 fold-change vs cycle 0 and 0.438 ± 0.0515 fold-change vs cycle 0, respectively.
Taken in the same sequence, the figures for CGCTTC were 0.316 ± 0.00396 fold-change vs cycle 0 and 0.452 ± 0.0563 fold-change vs cycle 0.
